Seven compounds from PubChem BioAssay (Tox21) can be followed below.

“And” between values parts separate entries of the source, which are not always exact repeats. Identical values can stand only once. Records with an inconclusive call do not appear. More than one record can exist for a structure, and the calls need not agree. The source made the active and inactive calls. Unless noted, calls come from the whole dose curve; as a rule, active = well fitted curve in the direction sought with a large enough effect in the repeat runs; inconclusive = weak or mixed curves; inactive = no such curve, though single readings can be large; an effect the other way counts as inactive or inconclusive.

Test [1] is described as follows: qHTS assay to identify small molecule HDAC inhibitors (AID 1259364). Note: potency is the fitted concentration of half-maximal effect.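 Note: wild-type HCT-116 cells with endogenous class I/II HDAC activity; nearly all actives have a fitted effect of over 45% in size.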 An outline of the steps:
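HCT-116 wt cells, 1,500/well, overnight attach. Compounds (DMSO) 2 h, 37 °C. HDAC-Glo I/II, 30 min RT. Luminescence.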

Test [2] is described as follows: qHTS assay to identify small molecule HDAC inhibitors - cell viability counter screen (AID 1259365). Note: series mostly up to about 92 µM; nearly all actives have a fitted effect of over 50% in size. In outline: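 Wild-type HCT-116 cells were seeded at 1,500 per well, incubated overnight at 37 C, then exposed to compounds in DMSO for 2hr. Viability was read by CellTiter-Glo luminescence after 30min at room temperature.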
(In qHTS, concentration-response curves come from the screen itself.)

The nature of test [3]: qHTS assay to identify small molecule agonists of the sonic hedgehog signaling (Shh) pathway - cell viability counter screen (AID 1259366). Note: nearly all actives have a fitted effect of over 50% in size. An outline of the steps:
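NIH/3T3-derived 3T3 Gli1-Luc cells (stable Gli1-responsive firefly luciferase reporter) were seeded, rested 4 hr at 37 C/5% CO2, then exposed to compounds in DMSO for 24 hr; viability was read by CellTiter-Fluor fluorescence in the same wells.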

Test [4] can be described thus: qHTS assay to identify small molecule antagonists of the sonic hedgehog signaling (Shh) pathway - cell viability counter screen (AID 1259367). Note: nearly all actives have a fitted effect of over 55% in size. Note: potency is the fitted concentration of half-maximal effect. In outline: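 Viability was read by CellTiter-Fluor fluorescence in the same wells, reagent added 23 hr into compound treatment and incubated 1 hr at 37C. The 3T3 Gli1-Luc reporter cells (2,000/well) received conditioned medium after compound and ran 24 hr.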

The nature of test [5]: qHTS assay to identify small molecule agonists of the sonic hedgehog signaling (Shh) pathway (AID 1259368; calls by dose curve; note: series mostly up to about 92 µM; nearly all actives have a fitted effect of over 15% in size). An outline of the steps: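 Following a 24 hr incubation with DMSO-dissolved compounds at 37 C, 5% CO2, Gli1-Luc NIH/3T3-derived cells received luciferase reagent for 30 min at room temperature prior to luminescence measurement.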
Test [6] in a line: qHTS assay to identify small molecule antagonists of the sonic hedgehog signaling (Shh) pathway (AID 1259369; calls by dose curve; note: nearly all actives have a fitted effect of over 45% in size; note: potency is the fitted concentration of half-maximal effect). In outline:
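Read-out is luminescence from a firefly luciferase gene controlled by the Gli1 response element, in 3T3Gli1-Luc cells pre-incubated 4hr then exposed to compounds and conditioned medium for 24hr.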

The target of test [7] is Estrogen receptor beta (Homo sapiens) (UniProt Q92731). Briefly: qHTS assay to identify small molecule agonists of the estrogen receptor beta (ER-beta) signaling pathway (AID 1259377; active = well fitted activation curve with a large enough effect in the signal ratio in the repeat runs, not every such curve was filed as active; the % refers to the signal ratio). In outline: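 ER-beta-UAS-bla HEK293T (GripTite) cells carrying a UAS-driven beta-lactamase reporter, in medium with 2% charcoal-stripped FBS, were exposed to compounds for 16 hr at 37C; LiveBLAzer B/G FRET substrate was then added and fluorescence read after 2 hours at room temperature.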
Sequence of Estrogen receptor beta (Homo sapiens) (Q92731 whole entry, looked up): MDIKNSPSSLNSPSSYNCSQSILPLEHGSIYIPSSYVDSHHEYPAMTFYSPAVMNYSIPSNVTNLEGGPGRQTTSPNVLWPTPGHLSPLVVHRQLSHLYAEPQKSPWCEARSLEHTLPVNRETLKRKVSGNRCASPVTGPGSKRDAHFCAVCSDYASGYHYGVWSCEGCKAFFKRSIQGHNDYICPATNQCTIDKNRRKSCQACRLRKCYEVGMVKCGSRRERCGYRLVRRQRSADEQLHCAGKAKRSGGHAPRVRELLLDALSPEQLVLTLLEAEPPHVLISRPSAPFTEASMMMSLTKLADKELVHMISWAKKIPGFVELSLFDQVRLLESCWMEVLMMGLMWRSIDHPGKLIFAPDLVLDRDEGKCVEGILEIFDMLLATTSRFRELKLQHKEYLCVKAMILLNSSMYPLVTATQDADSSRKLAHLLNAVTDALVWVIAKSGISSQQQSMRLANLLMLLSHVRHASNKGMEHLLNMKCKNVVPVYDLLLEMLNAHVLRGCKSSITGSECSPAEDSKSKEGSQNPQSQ

For test [8] the target is unchanged. Briefly: qHTS assay to identify small molecule antagonists of the estrogen receptor beta (ER-beta) signaling pathway (AID 1259378; active = well fitted inhibition curve with a large enough effect in the signal ratio in the repeat runs, not every such curve was filed as active; the % refers to the signal ratio). In outline:
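Antagonist mode: compounds added to beta-lactamase reporter HEK293T ER-beta-UAS cells stimulated with E2 (1nM final), 16 hr at 37C. LiveBLAzer B/G FRET substrate, 2 hours room temperature, fluorescence read-out.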

A short description of test [9]: qHTS assay to identify small molecule agonists of the androgen receptor (AR) signaling pathway in the presence of an antagonist - cell viability counter screen (AID 1259379).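 Note: MDA-kb2 human breast cancer cells carrying an MMTV luciferase reporter; series mostly up to about 92 µM; nearly all actives have a fitted effect of over 25% in size.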 In outline: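 Each compound was tested at 15 concentrations on MDA-kb2 cells in the presence of 3.0uM nilutamide. Viability was measured by CellTiter-Fluor fluorescence after a 16 hr incubation at 37C in a CO2-free atmosphere.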

Test [10] can be described thus: qHTS assay to identify small molecule agonists of the estrogen receptor beta (ER-beta) signaling pathway - cell viability counter screen (AID 1259380). Note: nearly all actives have a fitted effect of over 30% in size. Note: potency is the fitted concentration of half-maximal effect. In outline: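 Compounds dissolved in DMSO were pin-transferred onto ER-beta-UAS-bla HEK293T cells that had settled 6 hr, and exposure ran 16 hr at 37C. Following the reporter read, CellTiter-Glo luminescence after 30 min at room temperature indicated cytotoxicity.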

Test [11] can be described thus: qHTS assay to identify small molecule antagonists of the estrogen receptor beta (ER-beta) signaling pathway - cell viability counter screen (AID 1259382). Note: nearly all actives have a fitted effect of over 55% in size. Note: potency is the fitted concentration of half-maximal effect. In outline:
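CellTiter-Glo ATP luminescence measured after the LiveBLAzer read in the same wells; ER-beta-UAS-bla HEK293T cells, 16 hr compound treatment with 1nM 17-beta-estradiol agonist at 37C, 5% CO2.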

In test [12] the target is Progesterone receptor (Homo sapiens) (UniProt P06401). Briefly: qHTS assay to identify small molecule antagonists of the progesterone receptor (PR) signaling pathway (AID 1346795; active = well fitted inhibition curve with a large enough effect in the signal ratio in the repeat runs, not every such curve was filed as active; the % refers to the signal ratio). In outline:
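PR-UAS-bla HEK293T cells carrying a UAS-driven beta-lactamase reporter were plated in medium with 2% charcoal-stripped FBS and rested 6 hr at 37C. Compounds were added with 1 nM R5020 (final) for 16 hr, then FRET substrate loaded 2 hr at room temperature.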

A short description of test [13]: qHTS assay to identify small molecule phospholipidosis (PLD) inducers (AID 1259344; active = well fitted curve in the direction sought with a large enough effect; an effect the other way counts as inactive or inconclusive). In outline: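 Phospholipid accumulation was scored by imaging: fixed, Hoechst-counterstained HepG2 cells stained with LipidTOX Red after 24 h compound exposure at 37 C. Read-outs were pit count and pit intensity per well or per cell, with amiodarone and DMSO controls.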
The nature of test [14]: qHTS assay to identify small molecule agonists or antagonists of the thyroid stimulating hormone receptor (TSHR) signaling pathway - wild type cell line counter screen (AID 1259384; calls by dose curve). An outline of the steps:
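Counter screen in untransfected Hek293: compounds (15-point titration, triplicate) plus phosphodiesterase inhibitor Ro20-1724 added after 18 h plating; 30 min RT. Intracellular cAMP via competitive d2/cryptate immunoassay, 1 h incubation.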

In test [15] the target is Thyrotropin receptor (Homo sapiens) (UniProt P16473). The experiment in a line: qHTS assay to identify small molecule antagonists of the thyroid stimulating hormone receptor (TSHR) signaling pathway (AID 1259385; calls by dose curve; note: nearly all actives have a fitted effect of over 20% in size). An outline of the steps:
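Antagonist mode: compound-treated TSHR-expressing HEK293 cells were stimulated with 1.5 ng/mL TSH (final) in presence of Ro20-1724 for 30 min at RT. HTRF cAMP detection after 1 h; each compound tested at 15 concentrations, triplicate.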

Test [16] deals with Progesterone receptor (Homo sapiens) (UniProt P06401). Briefly: qHTS assay to identify small molecule agonists of the progesterone receptor (PR) signaling pathway (AID 1346784; calls by dose curve; note: nearly all actives have a fitted effect of over 30% in size). In outline: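 PR-UAS-bla HEK 293T cells carrying a UAS-driven beta-lactamase reporter were seeded in medium with 2% charcoal-stripped FBS, preincubated 6 hr at 37C, then exposed to compounds in DMSO for 16 hr; agonism was read by LiveBLAzer B/G FRET fluorescence.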
Sequence of Progesterone receptor (Homo sapiens) (P06401 whole entry, looked up): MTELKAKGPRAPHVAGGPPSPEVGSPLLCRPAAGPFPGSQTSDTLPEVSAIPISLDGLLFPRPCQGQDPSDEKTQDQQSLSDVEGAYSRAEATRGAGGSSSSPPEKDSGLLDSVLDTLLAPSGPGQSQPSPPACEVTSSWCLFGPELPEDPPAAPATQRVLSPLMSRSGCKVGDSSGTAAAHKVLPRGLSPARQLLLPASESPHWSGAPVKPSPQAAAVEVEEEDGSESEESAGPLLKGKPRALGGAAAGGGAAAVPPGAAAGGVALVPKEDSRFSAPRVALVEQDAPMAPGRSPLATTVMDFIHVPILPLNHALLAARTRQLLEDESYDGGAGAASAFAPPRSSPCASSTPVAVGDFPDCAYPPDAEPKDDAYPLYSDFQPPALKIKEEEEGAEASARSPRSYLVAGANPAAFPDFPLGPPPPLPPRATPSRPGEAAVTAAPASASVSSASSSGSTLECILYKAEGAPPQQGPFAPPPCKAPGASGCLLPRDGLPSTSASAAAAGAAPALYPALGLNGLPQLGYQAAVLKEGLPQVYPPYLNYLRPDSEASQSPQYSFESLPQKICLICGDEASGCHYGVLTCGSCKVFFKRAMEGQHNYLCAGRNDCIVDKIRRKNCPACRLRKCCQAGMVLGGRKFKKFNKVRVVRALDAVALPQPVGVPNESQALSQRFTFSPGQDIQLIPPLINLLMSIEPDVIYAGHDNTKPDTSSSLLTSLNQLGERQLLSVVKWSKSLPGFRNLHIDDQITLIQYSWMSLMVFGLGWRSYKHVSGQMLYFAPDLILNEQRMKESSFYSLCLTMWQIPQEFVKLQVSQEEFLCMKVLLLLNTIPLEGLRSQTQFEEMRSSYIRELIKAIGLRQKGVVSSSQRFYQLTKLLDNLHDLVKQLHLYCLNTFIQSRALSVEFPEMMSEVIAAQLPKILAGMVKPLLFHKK

The target in test [17] is Estrogen receptor (Homo sapiens) (UniProt P03372). Briefly: qHTS assay to identify small molecule antagonists of the estrogen receptor alpha (ER-alpha) signaling pathway using the BG1 cell line in the presence of 0.1 nM 17-beta-estradiol (AID 1259244). Note: nearly all actives have a fitted effect of over 50% in size. In outline: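 Luciferase signal from VM7Luc4E2 ERE-reporter cells, co-dosed with test compound and 0.1 nM final 17beta-estradiol for 22 h, read with ONE-Glo.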
Sequence of Estrogen receptor (Homo sapiens) (P03372 whole entry, looked up): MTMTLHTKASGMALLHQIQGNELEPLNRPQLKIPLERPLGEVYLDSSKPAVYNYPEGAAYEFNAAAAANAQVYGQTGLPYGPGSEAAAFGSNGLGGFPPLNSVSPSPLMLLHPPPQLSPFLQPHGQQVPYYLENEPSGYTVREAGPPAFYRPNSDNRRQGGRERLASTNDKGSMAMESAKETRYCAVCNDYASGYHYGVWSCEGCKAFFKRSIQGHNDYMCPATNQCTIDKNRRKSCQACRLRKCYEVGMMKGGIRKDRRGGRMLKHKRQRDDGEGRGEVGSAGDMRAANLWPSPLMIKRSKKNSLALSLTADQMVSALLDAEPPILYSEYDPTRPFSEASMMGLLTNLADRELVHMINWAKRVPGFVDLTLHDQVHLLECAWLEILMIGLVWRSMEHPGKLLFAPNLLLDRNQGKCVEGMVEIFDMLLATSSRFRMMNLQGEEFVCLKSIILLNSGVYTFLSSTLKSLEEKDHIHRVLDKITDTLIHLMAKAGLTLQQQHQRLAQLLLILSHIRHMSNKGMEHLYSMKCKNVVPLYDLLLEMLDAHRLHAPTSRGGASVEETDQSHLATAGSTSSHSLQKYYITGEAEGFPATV

For test [18] the target is unchanged. Briefly: qHTS assay to identify small molecule agonists of the estrogen receptor alpha (ER-alpha) signaling pathway in the presence of an antagonist (AID 1259383; calls by dose curve; note: top concentration of the series differs between compounds; nearly all actives have a fitted effect of over 15% in size). An outline of the steps:
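Luminescent ERE-luciferase reporter, VM7Luc4E2 cells (endogenous ER-alpha); 10.0nM ICI-182,780 final; 15-point compound titration; 22hr at 37C; ONE-Glo, 30min RT.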

Sequence of Thyrotropin receptor (Homo sapiens) (P16473 whole entry, looked up): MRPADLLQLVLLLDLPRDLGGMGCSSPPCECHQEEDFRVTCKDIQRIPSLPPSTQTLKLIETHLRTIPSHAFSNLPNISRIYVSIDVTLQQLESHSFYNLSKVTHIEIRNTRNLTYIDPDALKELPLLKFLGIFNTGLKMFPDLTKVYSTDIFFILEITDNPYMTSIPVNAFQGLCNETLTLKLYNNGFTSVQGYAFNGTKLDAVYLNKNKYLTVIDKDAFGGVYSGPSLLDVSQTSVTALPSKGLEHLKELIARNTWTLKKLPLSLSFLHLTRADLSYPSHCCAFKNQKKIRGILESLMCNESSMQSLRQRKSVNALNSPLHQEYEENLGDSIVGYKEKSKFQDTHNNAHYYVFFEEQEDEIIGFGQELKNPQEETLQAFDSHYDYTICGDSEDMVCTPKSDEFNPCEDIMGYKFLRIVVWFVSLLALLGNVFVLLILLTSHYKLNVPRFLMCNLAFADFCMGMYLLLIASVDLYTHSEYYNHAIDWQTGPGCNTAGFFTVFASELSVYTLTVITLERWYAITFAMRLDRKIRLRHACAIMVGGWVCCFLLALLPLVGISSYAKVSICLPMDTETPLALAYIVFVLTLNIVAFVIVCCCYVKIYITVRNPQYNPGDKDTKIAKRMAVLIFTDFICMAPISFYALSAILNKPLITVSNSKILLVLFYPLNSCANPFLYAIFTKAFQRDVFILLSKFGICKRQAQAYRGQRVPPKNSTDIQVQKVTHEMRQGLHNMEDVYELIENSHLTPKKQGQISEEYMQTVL

With `O=[N+]([O-])c1ccccc1O`, the Potency result in [1], in test [2], in test [3], in test [4], in [6] and in test [8] was “inactive” each time. For the same compound, the Potency result in test [9], in test [10], in test [11] and in [12] was “inactive” in each case. Moreover, the call in [5] and in test [7] was inactive.
`COP(=O)(OC)C(O)C(Cl)(Cl)Cl` (stereo not drawn): the compound was classed as inactive in test [13] and in [5]. The Potency result in [1], in test [2], in [3], in test [4], in test [6] and in [9] was “inactive” throughout. Further, the Potency result in test [10], in [11], in test [14], in [15] and in test [16] was “inactive” in each case.
Take `Nc1ccc(Cl)cc1`: the Potency result in [17], in test [2], in test [3], in [4], in test [6] and in test [9] was “inactive” in each case. Also, the Potency result in test [10], in test [11], in test [18], in test [14], in test [15] and in test [16] was “inactive” throughout. Besides, in test [1], the Potency result was “inactive and 27.8 µM (active)”. For the same compound, in [5], the compound was called inactive.
Consider `OCCOc1ccccc1`, for which the Potency entry in [17], in [1], in [2], in test [3], in test [4] and in test [6] was “inactive” in each case. Further, the Potency result in [8], in [9], in test [10], in test [11], in test [18] and in test [14] was “inactive” throughout. In addition, the Potency result in test [15] and in test [12] was “inactive” each time. For the same compound, the call in [13], in test [5] and in [7] was inactive.
Turning to `C[C@]12CCC(=O)C=C1CC[C@@H]1[C@@H]2CC[C@]2(C)C(=O)CC[C@@H]12`, the Potency entry in [17], in test [1], in test [2], in test [3], in [8] and in test [9] was “inactive” throughout. Moreover, the Potency entry in [18], in test [14], in [15] and in test [16] was “inactive” throughout. Also, the Potency in [4] was 60.1 µM (active) and inactive; in test [6], 15.1 µM (active) and 13.7 µM (active) and inactive; in test [10] it was 53.5 µM (active) and 54.5 µM (active); in test [11], 47.7 µM (active) and inactive. In addition, the call in test [5] and in test [7] was inactive.
Turning to `CC(Cl)(Cl)C(=O)O`, the Potency result in test [17], in test [1], in test [2], in [3], in [4] and in test [6] was “inactive” throughout. Also, the Potency entry in test [8], in test [9], in [10], in test [11], in [18] and in test [14] was “inactive” in each case. For the same compound, the Potency result in test [15] and in test [12] was “inactive” throughout. Besides, the result in test [5] and in test [7] was inactive.
For `O=C(O)CCl`, the Potency entry in [1], in [2], in test [3], in test [4], in test [6] and in test [8] was “inactive” each time. Also, the Potency entry in test [9], in [10], in test [11], in test [14], in [15] and in test [16] was “inactive” each time. Also, the Potency entry in [12] was “inactive”. The compound was classed as inactive in [5] and in test [7].
